# Only some compounds are listed: those with a hit (about 4.5% of all), similar ones and a draw of the others.
# SKKanGAS inh: blocks kanamycin growth of S. pyogenes SKKanGAS strain | BacTiter-Glo, 6 h | inhibition, % at 7.5 µM | 300,000 tested, 1.3% active | AID 1662;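 active = mean replicate score, as percent of positive control median, at least 50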;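 also: strain carries kanamycin resistance gene driven by streptokinase promoter and grows in 40 µg/ml kanamycin; loss of luminescence reflects streptokinase promoter inhibition or plain growth inhibition; 0% = median of DMSO wells and 100% = positive control at its reference dose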
# PfHsp90 set2: inhibits growth of yeast expressing Plasmodium falciparum Hsp90; S. cerevisiae expressing PfHsp90, BacTiter-Glo ATP, 48 h; yeast lacking PDR1 and PDR3 efflux regulators; inhibition, % at 9.4 µM; 310,000 tested, 0.32% active; AID 504621;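 active = every replicate shows inhibition above about 80%, whatever the replicate mean, limit read from the data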;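 also: 0% = DMSO neutral controls and 100% = 20 µM radicicol positive controls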
# NALP3 yeast inh: NALP3 inhibition in yeast; Yeast reconstituted NLRP3/ASC/caspase-1, beta-gal luminescence, 24 h; inhibition, % at 10 µM; 330,000 tested, 0.39% active; AID 2825;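 active = inhibition of 50% or more; inactive = inhibition below 50%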;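 also: plate controls were induced DMSO wells for no effect and uninduced yeast grown without galactose for full effect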
# tim10-1 inh: inhibits growth of tim10-1 mutant yeast; S. cerevisiae tim10-1 ts strain growth, BacTiter-Glo, 24 h; inhibition, % at 20 µM; 330,000 tested, 2.2% active;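 active = inhibition of at least 40%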;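 also: mutant grown at 25 °C; 0% = DMSO wells with yeast and 100% = wells holding no yeast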
# tim23-1 inh: growth inhibitors of tim23-1 mutant yeast | AID 463212 | 330,000 tested, 1.3% active | S. cerevisiae tim23-1 growth, BacTiter-Glo luminescence, 24 h | inhibition, % at 20 µM;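 active = growth inhibition of the mutant yeast at or above 50%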;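 also: temperature-sensitive mutant grown at 25 °C; plate controls were DMSO-treated mutant yeast for no effect and medium wells lacking yeast for full effect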
# TIM10 inh: growth inhibitors of TIM10 yeast strain; AID 463195; inhibition, % at 10 µM; 330,000 tested, 1.4% active; S. cerevisiae TIM10 strain growth, BacTiter-Glo luminescence, 24 h;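 active = inhibition of 40% or more at the single tested concentration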;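 also: wild-type TIM10 isogenic control strain grown at permissive 25 °C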
# tim10-1 confirm: confirmation of tim10-1 mutant yeast growth inhibitors | S. cerevisiae tim10-1 ts strain growth, BacTiter-Glo, 24 h | shares compounds with tim10-1 inh | inhibition, % at 20 µM | 7,400 tested, 56% active | AID 463213;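 active = inhibition of yeast growth at or above a set limit in either of two repeat tests at 20 µM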;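 also: tim10-1 mutant grown at permissive 25 °C to find synthetic lethal compounds; 0% = DMSO yeast wells and 100% = medium wells without yeast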
# An asterisk follows results filed as active; . = no result shown.
SMILES,SKKanGAS inh,PfHsp90 set2,NALP3 yeast inh,tim10-1 inh,tim23-1 inh,TIM10 inh,tim10-1 confirm
CNC(=O)c1ccsc1NC(=O)c1ccc(S(=O)(=O)N2CCCc3ccccc32)cc1,16,-23,13,23,28,8,.
CCN(C[C@H]1N[C@@](CC)(C(=O)OC)[C@H]2C(=O)N(Cc3ccccc3)C(=O)[C@@H]12)C(=O)c1ccc(C(C)(C)C)cc1,.,-1,4,16,25,15,.
COc1ccc(C(=O)COC(=O)C2COc3ccccc3O2)cc1F (centres undefined),.,.,12,20,27,14,.
CCOCCOC(=O)c1ccc(NC(=O)C2COc3ccccc3O2)cc1 (centres undefined),-1,-15,26,42*,41,14,26
CC1CCCCN1C(=O)C1CCN(c2nc(-c3ccccc3)nc3c2CCC3)CC1 (centres undefined),-7,-3,15,56*,49,16,10
CCN(Cc1ccccc1)S(=O)(=O)c1ccc(C(=O)N(CCCN(C)C)c2nc3cc(C)cc(C)c3s2)cc1,34,.,23,52*,25,-1,-5
CC(=O)Nc1cccc(NS(=O)(=O)c2cn(C)c(=O)n(C)c2=O)c1,-3,0,2,-5,-5,-15,.
O=S(=O)(c1cc(Cl)ccc1Cl)n1cccn1,-2,15,-37,20,6,22,.
COc1cc(C(c2c(C)[nH][nH]c2=O)c2c(C)[nH][nH]c2=O)ccc1OC(C)C,10,13,6,40*,31,35,42*
O=C(N/N=C/c1cccc(O)c1)c1ccc2c(c1)OCCO2,-2,-7,1,10,6,6,.
CCOC(=O)c1c(NC(=O)CSc2nnc(-c3ccco3)o2)sc(C)c1C,-3,-13,18,42*,24,22,17
COc1cc(Cl)c(C)cc1NC(=O)c1cccc(OC)c1OC,12,-7,18,41*,26,16,15
CC1CN(C(=O)Nc2cccc(C(F)(F)F)c2)CC(C)O1 (centres undefined),4,-26,-7,22,49,18,.
CNc1sc(C(=O)c2cccs2)c(N)c1-c1nc2ccccc2s1,20,-35,44,48*,45,31,48*
COc1cc2c(cc1OC)C(COc1cccc(C(F)(F)F)c1)NCC2 (centres undefined),-4,1,24,47*,40,40,47*
O=C1CC(N2CCN(c3cccc(C(F)(F)F)c3)CC2)C(=O)N1c1ccccc1 (centres undefined),11,.,-12,41*,13,3,25
COC(=O)[C@]1(Cc2ccccc2)N[C@H](CN(C)S(=O)(=O)c2ccc(C(C)(C)C)cc2)[C@@H]2C(=O)N(C)C(=O)[C@@H]21,.,-10,19,-1,-3,-16,.
O=C(N/N=C/c1cc(Br)c(O)c(Br)c1)c1cc2c(ccc3ccccc32)o1,.,.,29,-16,49,-4,.
Cc1c(C)n(Cc2ccccc2)c2ccc(C(=O)OCCN(C)C)cc12,-2,1,30,41*,26,36,43*
C=CCOC(=O)C(C#N)c1nc2ccccc2nc1N1CCN(Cc2ccc3c(c2)OCO3)CC1 (centres undefined),13,-35,9,41*,42,23,26
Cc1cc(C)cc(OCC(O)Cn2nc(C)cc2C)c1 (centres undefined),7,-11,11,21,17,-1,.
Cc1[nH]n(C2=NCCS2)c(=O)c1N=Nc1ccccc1,-1,0,21,10,9,18,.
O=C(NCCn1ccc2ccccc21)c1ccc(S(=O)(=O)N2CCCCC2)cc1,1,8,-10,41*,34,20,27
Cc1cc(C)cc(C(=O)O/N=C(\N)c2ccc(Br)cc2)c1,-9,-10,16,40*,9,35,31*
CSCCC(NC(=O)c1ccccc1Br)C(=O)NC(C)CCc1ccccc1 (centres undefined),4,1,-3,76*,1,4,0
SMILES,SKKanGAS inh,PfHsp90 set2,NALP3 yeast inh,tim10-1 inh,tim23-1 inh,TIM10 inh,tim10-1 confirm
Cc1ccc(NC(=O)Cn2cccc2)cc1C,-2,4,13,-24,3,6,.
Cc1ccc2c(CN3CCCCC3)cc(=O)oc2c1,-2,-20,14,-3,4,3,.
CC(C)C[C@@H](CN1C(=O)C(=O)NC[C@@H]1CC(C)C)NC(=O)Cc1ccccc1,.,-11,10,-5,12,-4,.
CCc1cc(-c2n[nH]c(=S)n2-c2ccccc2C)cs1,-10,-17,21,42*,35,22,35*
Cc1cccc(NC(=O)c2ccc(Cn3cc(C(F)(F)F)ccc3=O)cc2)c1,-4,-12,20,25,3,-6,.
CC1CCN(S(=O)(=O)c2cccc(C(=O)Nc3nccs3)c2)CC1,-3,21,3,48*,35,23,35*
Nc1ccc2c(c1)C(=O)c1ccccc1C2=O,-8,.,4,6,-3,2,.
COc1ccc2c(c1)C(=O)N(c1ccccc1C)C(=O)C2(C)C,-7,7,32,47*,32,33,30
CC(C)CC(COCc1cccc(Cl)c1)N1CCN(C(=O)c2ccc(C(F)(F)F)cc2)CCC1=O (centres undefined),9,-43,-2,49*,28,23,25
O=C(c1cccs1)N1CCc2ccccc21,2,-22,15,-3,25,7,.
CC(OC(=O)c1cc[n+]([O-])cc1)C(=O)NCc1ccccc1 (centres undefined),0,-11,9,-3,-2,2,.
COc1ccc(-c2[nH]ncc2-c2ccc3c(c2)OCCO3)c(O)c1,26,.,10,40*,46,35,28
COc1ccc2cc(CCNC(=O)c3ccc(S(=O)(=O)N4CCOCC4)cc3)c(=O)[nH]c2c1,10,9,7,-7,-3,3,.
COC(=O)c1ccc(CSc2ncnc3sc(C)c(C)c23)o1,-1,.,32,46*,11,29,37*
Cc1nn(Cc2ccc(Cl)cc2)c(C)c1NC(=O)c1noc2c1CCCCC2,1,.,12,43*,38,35,44*
COc1cccc(Nc2nc(C)nc3c2oc2ccccc23)c1,1,-22,10,43*,34,24,29
CC1=C/C(=C(\c2cc(C)c(O)c(Br)c2)c2ccccc2S(=O)(=O)O)C=C(Br)C1=O,24,68,28,46*,46,33,44*

# Screening data as filed in PubChem.
